Compound activity: PubChem, National Center for Advancing Translational Sciences (NCATS)
Rows were chosen to be rich in hits. Some 0.43% of all compounds tested hit in one or more screens of this group.
aGlu spleen mod: inhibitors or activators of human alpha-glucosidase in spleen homogenate; AID 2112; P10253; Potency, µM (titrated, usually from 79.9 µM), without a hit: at the top dose activity change, negative = inhibition, hits mostly inhibitors; human spleen homogenate, 4-MU-alpha-glucoside fluorescence; actives 0.006% (n = 240,000);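 note: potency is the fitted concentration of half-maximal effect; 0% = enzyme with vehicle and -100% = no enzyme basal signal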
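Human spleen homogenate (1 ug) incubated with compounds and 1 mM 4-methylumbelliferyl-alpha-D-glucopyranoside in pH 5.0 citrate/phosphate buffer, 37 C, 40 min. Stopped at pH 10; 4-MU fluorescence (Ex 365/Em 440 nm); AC50 by Hill fit.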
N370S GC mod: inhibits or activates N370S mutant glucocerebrosidase. N370S GC spleen homogenate, 4MU-glucoside fluorescence. Potency, µM (top dose mostly 59.4 µM), inactives show top-dose activity change, negative = inhibition, actives largely listed as inhibitors. AID 2101. actives 0.092% (n = 330,000);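 note: potency is the fitted concentration of half-maximal effect; 0% = full enzyme activity and -100% = no enzyme basal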
GLA inh pH 4.5: blocks human alpha-galactosidase A at pH 4.5 | purified enzyme, 4-MU-alpha-Gal fluorescence, pH 4.5 | 230,000 tested, under 10 active | P06280 | activity change, negative = inhibition, % at 105 µM;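 note: 0% = full activity with enzyme and -100% = basal without enzyme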
GAA inhib: blocks human lysosomal alpha-glucosidase | actives 0.005% (n = 200,000) | Potency, µM (series often up to 76.9 µM), for the others: at the highest dose activity change, negative = inhibition, actives largely listed as inhibitors | purified human GAA, 4-MU-alpha-glucoside fluorescence;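 note: potency is the fitted concentration of half-maximal effect; plate controls were uninhibited enzyme wells for no effect and no-enzyme background for full effect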
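Compounds are titrated up to 77 uM against 4 nM human enzyme. Substrate 4-methylumbelliferyl-alpha-D-pyranoside (400 uM) reacts 20 min at room temperature in pH 5.0 buffer; liberated 4-methylumbelliferone is read at 440 nm.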
GAA glycogen mod: GAA glycogen-cleavage inhibition or activation; recombinant GAA, glycogen substrate, Amplex Red glucose oxidase fluorescence; actives 0.38% (n = 300,000); AID 2100; Potency, µM (series often up to 76.4 µM), for inactives: at the top dose activity change, negative = inhibition, most hits filed as inhibitors; P10253;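 note: potency is the fitted concentration of half-maximal effect; 0% = full enzyme reaction and -100% = no-enzyme basal signal; the screen sought inhibitors and activators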
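qHTS, 1536-well; enzyme 4 nM final; cpd up to 77 uM; substrate bovine liver glycogen 30 ug; 50 mM citrate/phosphate pH 5.0, 0.01% Tween-20; 37 C, 40 min; Amplex Red detection 45 min RT; Hill fit → AC50.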
aGal spleen mod: alpha-galactosidase A (human) modulation | AID 2107 | P06280 | Potency, µM (series often up to 80 µM), for the others: top-dose activity change, negative = inhibition, actives largely listed as inhibitors | human spleen homogenate, 4MU-alpha-Gal fluorescence, 40 min | actives 0.008% (n = 240,000);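 note: potency is the fitted concentration of half-maximal effect; 0% = enzyme with vehicle and -100% = no enzyme basal signal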
Target sequence (P06280 32-429 limits assumed): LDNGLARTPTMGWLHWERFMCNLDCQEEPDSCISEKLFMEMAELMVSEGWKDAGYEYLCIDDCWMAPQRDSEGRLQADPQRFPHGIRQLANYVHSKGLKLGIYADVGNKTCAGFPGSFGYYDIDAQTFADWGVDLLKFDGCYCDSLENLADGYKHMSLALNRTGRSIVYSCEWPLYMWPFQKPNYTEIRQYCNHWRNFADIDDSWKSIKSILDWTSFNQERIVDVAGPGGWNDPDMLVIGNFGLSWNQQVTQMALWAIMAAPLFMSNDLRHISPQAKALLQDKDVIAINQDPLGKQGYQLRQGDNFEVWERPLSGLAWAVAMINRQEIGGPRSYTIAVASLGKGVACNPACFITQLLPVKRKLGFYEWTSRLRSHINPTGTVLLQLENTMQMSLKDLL
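Fluorogenic readout (Ex 365/Em 440 nm) of 4-methylumbelliferone released from 1 mM 4-MU-alpha-galactoside by spleen homogenate, 40 min at 37C, pH 5.0. Data normalized to no-enzyme and enzyme controls; Hill-equation AC50 from compound titrations.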
* hit, by the source's call; ? = inconclusive; nt = not tested or not shown; ! = not confirmed by another sample; [ ] = remark or other dose. Calls come from the whole dose curve; as a rule, active = well fitted curve in the direction sought with a large enough effect; inconclusive = small, poorly fitted or top-dose-only effect, or another doubt; inactive = no such curve, though single readings can be large; an effect the other way counts as inactive or inconclusive.

SMILES | aGlu spleen mod | N370S GC mod | GLA inh pH 4.5 | GAA inhib | GAA glycogen mod | aGal spleen mod
Oc1ccccc1N=Cc1c(O)ccc2oc3c(c12)CCCC3 | 3% | 7% | -2 | nt | 5.6µM* | -1%
CCOc1ccc(N(CC(=O)NCCc2ccc(Cl)cc2)S(=O)(=O)c2c(C)[nH]c(=O)[nH]c2=O)cc1 | 5% | 10µM* | -3 | 1% | 6% | 5%
Cc1noc(C)c1S(=O)(=O)N(CC(=O)NC1CCC(C)CC1)c1ccc(C(C)C)cc1 (configuration not stated) | nt | 4% | nt | nt | nt | nt
Cc1ccc(Nc2cc(C)nc(NCc3ccccc3)n2)cc1 | -8% | 4% | -16 | -5% | -3% | 9%
CCS(=O)(=O)CCSc1nc2ccccc2o1 | -6% | 8% | -11 | -4% | 3% | -4%
C#CCOCCOCCOCCNc1nc(N2CCN(C(=O)CCCCCCCCCCNC(=O)[C@H](CO)n3cc(CCCSC)nn3)CC2)nc(N2CCN(C(=O)CCCCCCCCCCNC(=O)[C@H](CCCN=C(N)N)n3cc(C[C@@H](C)CC)nn3)CC2)n1 | nt | 3.2µM* | nt | nt | nt | nt
CC12CCC(C(=O)NNc3ccc([N+](=O)[O-])cc3)(OC1=O)C2(C)C (configuration not stated) | -4% | -16% | -14 | nt | ? | -4%
Cc1cccc2nc(-c3ccco3)c(Nc3ccc4c(c3)OCO4)n12 | 4% | -7% | 3 | -3% | ? | 7%
CCOc1cc(CNc2ccc(N(C)C)cc2)cc(Br)c1OCC(=O)NC(C)(C)C | -6% | -8% | -27 | ? | 20µM* | -19%
CCc1nnc(N/N=C/c2c(F)cccc2Cl)n1N | nt | -2% | nt | nt | -9%[76.3 µM] | nt
O=C(NNC(=S)NCCc1ccccc1)c1ccc(Br)s1 | 9% | 16% | 4 | -2% | 35µM* | 9%
N#Cc1c(NC(NC(=O)c2ccco2)C(=O)c2ccccc2)sc2c1CCCC2 (configuration not stated) | -1% | ? | -10 | -8% | 22µM* | 0%
NNc1nc(-c2ccccc2)cc(-c2ccccc2O)n1 | -6% | 4% | 1 | 2% | 11µM* | -8%
C[C@H]1Cc2c(-c3ccccc3)nc3c(c2CO1)CN(C(=O)NCc1ccco1)CC3 | 5%[17.4 µM] | 3%[12.8 µM] | -3 | nt | nt | 13%[17.5 µM]
CC(C)Cn1c(=O)c2ccccc2n2c(CCC(=O)N3CCN(c4ccccc4)CC3)nnc12 | nt | nt | nt | nt | -16%[76.3 µM] | nt
CN1CCc2cccc3c2[C@@H]1Cc1ccc(O)c(O)c1-3 | -4% | -1% | -3 | ? | 3.5µM* | -5%
Cc1cc(C)cc(N(CC(=O)NC2CCC(C)CC2)S(=O)(=O)c2c(C)[nH]c(=O)[nH]c2=O)c1 (configuration not stated) | -3% | 0.4µM* | -10 | nt | 3% | -1%
CCOC(=O)C1CCCN(C(=S)Nc2ccc(Nc3ccccc3)cc2)C1 (configuration not stated) | -11% | 5% | -6 | -14% | 40µM* | 7%
O=[N+]([O-])c1cc(-c2nnc(Nc3ccc(O)cc3)c3ccccc23)ccc1N1CCOCC1 | -1% | ? | -4 | -4% | 16µM* | -3%
Cc1[nH]c2ccccc2c1/C=N/NC(N)=S | -26% | -11% | -1 | nt | ? | 9%
CN1CCN(C(=O)Nc2cccc(Cl)c2)c2cccnc21 | nt | nt | nt | nt | 4.5µM* | nt
O=C(CCc1ccc(O)cc1)NNC(=S)NCCc1ccccc1 | -11% | -5% | 6 | 2% | ? | -3%
O=c1c(-c2cccs2)nc2cnc(N3CCNCC3)nc2n1-c1ccccc1 | 4% | ? | nt | nt | nt | -1%
O=C(Cn1c(=O)n(Cc2ccc(C(=O)NCc3ccc4c(c3)OCO4)cc2)c(=O)c2ccccc21)Nc1cccc(Cl)c1 | nt | nt | nt | nt | 15%[76.3 µM] | nt
CC(C)c1ccc(NC(=S)Nc2cccc3ccccc23)cc1 | nt | -13% | nt | nt | 40µM* | nt
SMILES | aGlu spleen mod | N370S GC mod | GLA inh pH 4.5 | GAA inhib | GAA glycogen mod | aGal spleen mod
CO/N=C\[C@@H](NS(=O)(=O)c1ccc(C)cc1)[C@H](C)/C=C\CC(=O)OC | -1%[17.4 µM] | 4%[12.8 µM] | nt | nt | nt | 2%[17.5 µM]
COc1ccccc1N1CCN(CCCCN2C(=O)c3ccccc3C2=O)CC1 | 3% | 5% | 1 | nt | nt | 10µM*!
Cc1c(CC(=O)NCCc2ccccc2F)c(=O)oc2cc(O)c(Cl)cc12 | nt | nt | nt | nt | 12%[76.3 µM] | nt
Oc1ccc(/C=N/N2CCN(c3ccccn3)CC2)cc1 | -3% | 3% | 4 | nt | 11µM* | -5%
CC(=O)Oc1c(C)cc(O)c2ccccc12 | 2% | 8% | -1 | 2% | 14µM* | 4%
Cc1cc(C(C#N)c2cccc(Cl)c2)n2ncnc2n1 (configuration not stated) | -5% | -3% | 5 | 5% | ? | 3%
CC(=O)c1ccc(C2C=CC(Oc3ccc(-c4ccccc4)cc3)C(CO)O2)cc1 (configuration not stated) | 4%[17.4 µM] | -2%[12.8 µM] | nt | nt | nt | 19%[17.5 µM]
Fc1ccccc1-c1nc(NCc2ccccc2)c2ccccc2n1 | -17% | 13µM* | -18 | nt | -12% | 5%
N#CC1=C(N)C2=C(N3CCCCC3)CCCC2C1(C#N)C#N (configuration not stated) | 1% | -3% | -2 | -3% | 22µM* | 0%
CCCCC(=O)N1C/C=C\C(c2ccc(OC)cc2)N(Cc2ccc(F)cc2)C(=O)C1Cc1ccccc1 (configuration not stated) | -5% | 4% | nt | nt | nt | 7%
COc1cc(SC)ccc1C(=O)N1CCN(c2ccccc2)CC1 | -3% | -3% | 0 | 13% | -12% | 4%
c1cncc(-c2nccc(NCc3cccs3)n2)c1 | 5% | -26% | nt | nt | nt | -5%
CCOc1cc(/C=C2\SC(N)=NC2=O)ccc1O | nt | -4% | nt | nt | 10µM* | nt
Cc1ccc(OCCn2cc(/C(N)=N/O)c3ccccc32)cc1C | -24% | ? | -6 | -6% | 40µM* | -5%
Cc1ccc(Cl)cc1N1CCN(S(=O)(=O)c2ccc3[nH]c(=O)c(=O)[nH]c3c2)CC1 | 0% | 8.9µM* | 3 | -4% | 3% | 6%
CC(C)(C)NC(=O)C1CCN(S(=O)(=O)c2cccc3nsnc23)CC1 | nt | 9% | nt | nt | -7%[76.3 µM] | nt
Cc1ccc(S(=O)(=O)NNC(=O)c2snnc2C)cc1 | 0% | -13% | 2 | -5% | 25µM* | 1%
CC#CCN1c2ccccc2[C@]23C[C@@H](C(=O)OC)N(S(=O)(=O)c4cccs4)C2=NC(C(=O)OC)=C(C(=O)OC)[C@H]13 | 6%[17.4 µM] | -15%[12.8 µM] | -11 | nt | nt | 2%[17.5 µM]
COC(=O)c1ccc(NC(=O)CN(c2cccc(C(F)(F)F)c2)S(C)(=O)=O)cc1 | nt | nt | nt | nt | -12%[76.3 µM] | nt
